Laboratory results: PubChem BioAssay AID1619 (SRMLSC, 2009)
The whole screen tested about 220,000 compounds, of which about 830 (0.38%) were called active.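 The calls were made as follows: active = compound inhibiting the enzyme by more than half at any dose during confirmatory dose-response retesting; inconclusive = strong single-dose inhibitors picked by rank but not retested; inactive = the rest.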 The list is a sample of the results. Entries with a potency or affinity are not part of this list.

target: Leucine aminopeptidase (Plasmodium falciparum (isolate 3D7)) (UniProt Q8IL11); test: P. falciparum M17LAP inhibitors, primary screen, biochemical, fluorogenic H-Leu-NHMec substrate, 1536-well (AID 1619); details: recombinant M17LAP, H-Leu-NHMec fluorogenic kinetic assay; at 30 µM; stronger effect = higher value;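 also: plate controls were full reaction with DMSO carrier for no effect and no enzyme background for full effect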
Sequence (Q8IL11 whole entry, looked up): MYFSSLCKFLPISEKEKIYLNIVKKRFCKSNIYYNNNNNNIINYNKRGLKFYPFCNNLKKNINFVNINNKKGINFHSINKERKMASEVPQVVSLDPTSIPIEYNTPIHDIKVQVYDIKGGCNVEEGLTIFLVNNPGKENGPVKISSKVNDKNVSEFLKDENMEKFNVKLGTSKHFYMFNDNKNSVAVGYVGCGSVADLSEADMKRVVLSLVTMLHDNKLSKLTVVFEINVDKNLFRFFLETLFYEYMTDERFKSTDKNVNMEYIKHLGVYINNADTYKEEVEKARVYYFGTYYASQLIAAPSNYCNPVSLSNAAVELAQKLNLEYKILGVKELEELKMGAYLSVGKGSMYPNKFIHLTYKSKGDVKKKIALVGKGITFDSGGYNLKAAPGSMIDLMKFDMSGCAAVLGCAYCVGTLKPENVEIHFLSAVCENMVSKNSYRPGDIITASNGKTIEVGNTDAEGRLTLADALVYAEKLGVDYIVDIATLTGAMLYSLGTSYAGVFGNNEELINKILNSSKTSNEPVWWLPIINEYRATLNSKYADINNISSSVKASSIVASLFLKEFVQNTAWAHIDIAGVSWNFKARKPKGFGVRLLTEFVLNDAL

inhibition, inactive:
CCOC(=O)c1cnc2c(OC)cccc2c1Nc1ccc2c(c1)OCCO2 2.45%, O=C(Nc1nc2cc3c(cc2s1)OCCO3)c1ccc(N2C(=O)CCC2=O)cc1 0.52%, O=C(O)c1cc2c(cc1Br)OCCCO2 -43.7%, COc1ccc(OC)c(NC(=O)c2cccnc2Sc2ccccc2)c1 -17.3%, CC1CC(C)CN(CCOc2ccc(Br)cc2)C1 (configuration not stated) -2.12%, CC(C)(C)C(=O)N1CCC[C@H]1C(O)(c1ccccc1)c1ccccc1 -4.15%, OC(CNCc1ccccn1)c1ccccc1 (configuration not stated) -7.85%, COc1cccc(NC2=CC(=O)CC(C)(C)C2)c1 -33.9%, Clc1ccc(Nc2ccc(Cl)nn2)cc1 -4.12%, Clc1cc(Cl)cc(Nc2ncnc(-n3cccc3)n2)c1 12.9%, S=c1[nH]nc(Nc2ccc(Cl)cc2)s1 11.5%, COC(=O)C1=C(Nc2cc(Cl)cc(Cl)c2)CSC1 5.27%, CCc1nc2c(c(=O)c3ccccc3n2C)c(=O)n1C1CCCCCC1 11%, O=C(Nc1ccncc1)c1cccc2ccccc12 7%, Cc1nc(NC(=O)Nc2ccc(Cl)cc2)sc1C 2.28%, N#CC(C#N)=C1C=C2C=C(N3CCCCCC3)CCC2CC1 (configuration not stated) 10.6%, N#CC(C#N)=C1C=C2C=C(N3CCCCC3)CCC2CC1 (configuration not stated) 0.1%, O=C1c2ccccc2C(=O)c2cc(S(=O)(=O)Nc3ccccc3)ccc21 9.48%, O=C(Nc1ccc(Cl)cc1)OCc1cn(-c2ccccc2)nn1 6.64%, CCOc1ccc(Oc2c(/C=N/NC(N)=O)c(C)nn2-c2ccccc2)cc1 3.82%, Cc1nn(-c2ccccc2)c(C)c1/C=N/O 4.53%, Cc1nn(-c2ccccc2)c(C)c1/C=N/n1c(-c2ccccc2Br)n[nH]c1=S -1.13%, CCSc1nnc(-c2cc(Br)ccc2N=Cc2c(C)[nH]n(-c3ccccc3)c2=O)c(=O)[nH]1 0.47%, C=CCSc1nnc(-c2ccccc2N=Cc2c(C)[nH]n(-c3ccccc3)c2=O)c(=O)[nH]1 56.2%, Cc1ccccc1-c1n[nH]c(=S)n1/N=C/c1c(C)nn(-c2ccccc2)c1C 6.29%, CC(C)[C@H](NC(=O)[C@H](CCCN=C(N)N)NC(=O)NC(Cc1ccccc1)C(=O)O)C(=O)NC(C=O)CCCN=C(N)N (some centres not stated) 6.32%, O=c1[nH]c(-c2ccc3c(c2)OCO3)nc2c1sc(=S)n2-c1ccccc1 -0.6%, Cc1ccc(CN2C(=O)N/C(=C\c3ccc(-c4ccc(C(=O)O)cc4C)o3)C2=O)cc1 4.73%, Cc1cc(C(=O)O)ccc1-c1ccc(/C=C2\NC(=O)N(Cc3ccc(F)cc3)C2=O)o1 0.19%, Nc1cnc(CNc2ccccc2Cl)cn1 4.54%, CCn1c(N2CCN(S(=O)(=O)c3ccc(F)cc3)CC2)nc2ccccc21 2.95%, CC(=O)Nc1ccc(NC(=O)COC(=O)c2n[nH]c3ccccc23)cc1 2.47%, Nc1nonc1-c1nc2ccccc2n1CC(=O)N/N=C/c1ccc(-c2cccc(C(=O)O)c2)o1 31.4%, Nc1nonc1-c1nc2ccccc2n1CC(=O)N/N=C\c1ccc(-c2ccc(Cl)cc2)o1 3.34%, COc1cccc(C(=O)COC(=O)C(C)N2C(=O)C3C4C=CC(C4)C3C2=O)c1 (configuration not stated) 4%, CC1CCc2nc(NCCO)nc(C(F)(F)F)c2C1 (configuration not stated) 7.69%, COc1ccccc1CCc1nnc(CCC(=O)N(C)Cc2ccncc2C)o1 -1.17%, Cc1ccc2oc(=S)n(C)c2c1 3.68%, O=C(CSc1nnc(-c2ccc(O)cc2)n1Cc1ccco1)c1ccccc1 5.35%, CCOC(=O)c1c(NC(=S)Nc2ccc(F)cc2)sc2c1CCC2 6.14%, CCOC(=O)c1c(NC(=S)Nc2ccccc2)sc(C)c1C 26.5%, NC(=O)c1c(NC(=S)Nc2ccccc2)sc2c1CCCC2 16.9%, CCOC(=O)c1c(NC(=S)Nc2ccc(Cl)cc2)sc(C)c1C 12.6%, OCCN1CCN(c2nc(-c3ccccc3)nc3c2oc2ccccc23)CC1 7.26%, CNC(=O)N(C1=NCC(C)(C)S1)c1ccc(F)c(Cl)c1 -9.97%, COc1cc(/C=N/Nc2ccc(Cl)cc2)ccc1OC(=O)c1cccs1 4.49%, O/N=C/c1ccc(OCc2ccccc2)c(Cl)c1 13.4%, COc1cc(/C=N/Nc2ccc3ccccc3c2)ccc1OC(=O)c1ccco1 0.98%, COc1cc(/C=N/Nc2cccc(C)c2)ccc1OC(=O)c1ccco1 -4.8%, CSc1ccc(/C=N/Nc2ccc(Cl)c(C(=O)O)c2)cc1 12.6%, O=C(O)c1cc(N/N=C/c2ccncc2)ccc1Cl 18.2%, O/N=C/c1ccc(OCc2ccccc2)c(Br)c1 6.58%, COc1cc(/C=N/Nc2ccccc2)ccc1OC(=O)c1cccs1 1.12%, O=[N+]([O-])c1ccc(C[n+]2cccc3ccccc32)cc1 1.34%, O=C(CN1CCCCC1CO)c1ccc(OC(F)F)cc1 (configuration not stated) 6.93%, Cc1cc(NC(=O)CSc2ncnc3c2cnn3-c2cccc(Cl)c2)no1 1.8%, CCn1cc(Br)c(C(=O)NC(C)c2ccccc2)n1 (configuration not stated) -36.5%, Cc1csc(NC(=O)C2CCN(S(=O)(=O)c3ccc4c(c3)oc(=O)n4C)CC2)n1 8.23%, CC(C)(C)C(=O)N1N=C(c2cccc(NS(C)(=O)=O)c2)CC1c1cccs1 (configuration not stated) 29.7%, O=C(CCNS(=O)(=O)c1cccs1)Nc1nccs1 -0.31%, O=C(Nc1n[nH]c(C2CCCCC2)n1)C1CCCCC1 -5.77%, Nc1n[nH]c(C2CCCCC2)n1 -1.74%
